Source: PubChem BioAssay (National Center for Advancing Translational Sciences (NCATS))
Compounds with a hit are over-represented: about 1.7% of the library has one in this group of screens.
PTHR1 agonist: activates the human parathyroid hormone receptor PTHR1; Q03431; HEK293 GP2 PTHR1 cells, GloSensor cAMP luminescence, 1 h; Potency, µM (series often up to 115 µM), inactives show top-dose activation, usual class: activators; hit rate 0.075% among 410,000; AID 743266; further: nearly all actives have a fitted effect of over 55% in size
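HEK-293-derived GP2 cells expressing PTHR1 and a GloSensor cAMP reporter, 3,000/well, plated overnight, given luciferin plus IBMX (each 0.5 mM as added) for 1 h at 37 °C, then compound for 1 h at 37 °C. Luminescence was read after 15 min at room temperature.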
GLP1R ag: agonists of human GLP-1 receptor; AID 624172; hit rate 0.007% among 380,000; P43220; Potency, µM (top dose mostly 45.6 µM), without a hit: at the top dose activation, usual class: activators; HEK293 GLP-1R CRE-luciferase, luminescence, 4-6 h; cells express a hypersensitive GLP-1R form; further: % of control where 0% means no effect
Target sequence (P43220 whole entry, looked up): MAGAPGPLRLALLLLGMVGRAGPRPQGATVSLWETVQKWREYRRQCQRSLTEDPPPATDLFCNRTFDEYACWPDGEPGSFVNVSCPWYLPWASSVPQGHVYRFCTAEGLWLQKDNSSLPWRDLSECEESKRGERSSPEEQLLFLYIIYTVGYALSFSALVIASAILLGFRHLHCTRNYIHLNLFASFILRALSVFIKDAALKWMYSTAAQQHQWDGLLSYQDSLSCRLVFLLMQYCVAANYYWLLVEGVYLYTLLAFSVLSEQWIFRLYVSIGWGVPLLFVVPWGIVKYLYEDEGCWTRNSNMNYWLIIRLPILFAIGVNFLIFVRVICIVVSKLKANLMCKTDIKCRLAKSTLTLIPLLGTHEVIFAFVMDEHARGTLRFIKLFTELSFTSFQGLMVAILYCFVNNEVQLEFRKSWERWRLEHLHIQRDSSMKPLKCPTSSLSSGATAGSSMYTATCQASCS
HEK293 tox: cytotoxicity in counter-screen for GLP-1R inverse agonists | HEK293 cAMP-luciferase reporter cells, luminescence, 24 h | Potency, µM (doses to about 38.3 µM), inactives show top-dose activity change, negative = inhibition, most hits filed as inhibitors | hit rate 0.13% among 410,000 | AID 624418;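 further: loss of luciferase light is scored as toxicity; on the % scale 0 is the no-effect control and ±100 the full control effect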
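Luminescence readout: signal drop marks cytotoxicity. Plated cells grew 12 h at 37 °C, 5% CO2, received 23 nL compound for 24 h, then got luciferase reagent, read after 12 min at RT.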
GLP1R inv ag: inverse agonists of human GLP-1 receptor. hit rate 1.6% among 410,000. HEK293 GLP-1R CRE-luciferase, luminescence, 24 h; GLP-1R form is constitutively active. AID 624417. Potency, µM (highest dose often 38.3 µM), inactives show at the top dose activity change, negative = inhibition, usual class: inhibitors; further: on the % scale 0 is the no-effect control and ±100 the full control effect; nearly all actives have a fitted effect of over 55% in size
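HEK293 cells stably co-expressing constitutively active GLP-1R and a cAMP-responsive luciferase reporter were seeded in DMEM with 10% Nu serum, given compounds after 12 h, and incubated 24 h at 37 deg C. Luminescence was then read.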
* = called active by the depositor; [ ] = another dose, or the depositor's remark. The call rests on the fitted dose curve; in most records, active means well fitted curve in the direction sought with a large enough effect; inconclusive means small, poorly fitted or top-dose-only effect, or another doubt; inactive means no such curve, though single readings can be large; an effect the other way counts as inactive or inconclusive. Potency means the concentration at half of the fitted maximal effect.

`CCC(C)(C)C1CCC2(CC1)NC(=O)N(CC(=O)NC(C)CCc1ccccc1)C2=O` (stereo unspecified) gave PTHR1 agonist inactive, GLP1R ag 5.7%, HEK293 tox 13.6% and GLP1R inv ag 3.55µM*.
Screening N/C(=N\S(=O)(=O)c1cc(C(F)(F)F)cc(C(F)(F)F)c1)c1ccncc1 returned PTHR1 agonist inactive, GLP1R ag 21.6%, HEK293 tox -9.9% and GLP1R inv ag 0.3%.
Screening Cc1cc(N2CCN(C)CC2)nc2ccc(NC(=O)Nc3cccc(Cl)c3)cc12 returned PTHR1 agonist inactive, HEK293 tox inconclusive and GLP1R inv ag 10µM*.
COc1ccc(N(CC(=O)Nc2cc(Cl)ccc2C)S(=O)(=O)c2c(C)n[nH]c2C)cc1 was read as PTHR1 agonist 8.1%, GLP1R ag -3.7%, HEK293 tox inconclusive and GLP1R inv ag 4.47µM*.
For Cc1cc(C)cc(N(CC(=O)NCc2ccccc2Cl)S(=O)(=O)c2c(C)noc2C)c1 the results were PTHR1 agonist -11.1%, GLP1R ag -2.4%, HEK293 tox -3.2% and GLP1R inv ag inconclusive.
For CCN1CCSc2ccc(C(=O)NCc3cccc(Br)c3)cc21 the results were PTHR1 agonist -3.3%, GLP1R ag 17.7%, HEK293 tox 2.4% and GLP1R inv ag 10µM*.
For COc1ccc(OC)c(C2N=C(N)Nc3nc4ccccc4n32)c1 (stereo unspecified) the results were PTHR1 agonist -18.0%, GLP1R ag -1.8%, HEK293 tox 0.2% and GLP1R inv ag -0.3%.
`CCOC(=O)c1cnc(SCc2cccc(C)c2)nc1N` gave PTHR1 agonist -1.6%[57.5 µM], GLP1R ag inconclusive, HEK293 tox -13.2% and GLP1R inv ag 10µM*.
C=CCN(CC=C)C(=S)NC(=O)c1ccc(C)c(Br)c1 was read as PTHR1 agonist inactive, GLP1R ag -2.7%, HEK293 tox inconclusive and GLP1R inv ag 3.16µM*.
Cc1cccc(NC(=S)NCc2ccc(F)cc2)c1 was read as PTHR1 agonist -4.9%, GLP1R ag 3.9%, HEK293 tox inconclusive and GLP1R inv ag inconclusive.
Screening c1ccc(Nc2nc(-c3ccccn3)cs2)cc1 returned PTHR1 agonist -15.7%, GLP1R ag 11.5%, HEK293 tox 3.16µM* and GLP1R inv ag 5.62µM*.
COc1ccc(NC(=O)C(C2CC2)n2c(=O)c(-c3cc4ccccc4[nH]3)nc3ccccc32)cc1 (stereo unspecified) was read as PTHR1 agonist -4.5%, HEK293 tox inactive and GLP1R inv ag inconclusive.
COc1ccc(CNC(=O)CN2CCC(C(=O)c3ccc(OC)cc3)CC2)cc1 was read as PTHR1 agonist inactive, GLP1R ag -5.8%, HEK293 tox inconclusive and GLP1R inv ag 10µM*.
`COc1ccc(S[C@@H](CCN2CC[C@H](C)CCC2=O)c2ccccc2)cc1` gave PTHR1 agonist -91.9%, GLP1R ag 3.6%, HEK293 tox 0.5% and GLP1R inv ag 10µM*.
Screening CC1(C)CN(c2ccccc2)N(C(=O)c2ccc(C#N)cc2)C1=O returned PTHR1 agonist -16.4%, GLP1R ag -3.0%, HEK293 tox -17.9% and GLP1R inv ag 3.16µM*.
`O=C(CC1(O)C(=O)N(CCc2ccccc2)c2ccc(Br)cc21)c1ccccc1` (stereo unspecified) gave PTHR1 agonist inactive, GLP1R ag 2.3%, HEK293 tox -7.4% and GLP1R inv ag inconclusive.
Screening Cc1onc(-c2ccccc2Cl)c1C(=O)Nc1nnc(-c2ccc(Br)cc2)s1 returned PTHR1 agonist -74.6%, GLP1R ag -6.8%, HEK293 tox -17.5% and GLP1R inv ag 10µM*.
CC(NC(CCc1ccccc1)C(=O)O)C(=O)N1CCCC1C(=O)O (stereo unspecified) was read as GLP1R ag -0.5%.
`Cc1nc(C)c(-c2ccc(SCC(=O)Nc3ccc(Cl)c(Cl)c3)nn2)s1` gave PTHR1 agonist -31.7%, HEK293 tox 2.2% and GLP1R inv ag 15.6%.
Cc1cc(O)c(/C=N/Nc2cccc(Cl)c2)c(=O)o1 was read as PTHR1 agonist -11.0%, GLP1R ag 0.9%, HEK293 tox 3.6% and GLP1R inv ag 2.82µM*.
Cc1cc(C)c2cc(CN(CCN(C)C)C(=O)Nc3ccccc3Cl)c(=O)[nH]c2c1 was read as PTHR1 agonist inactive, GLP1R ag -2.4%, HEK293 tox -5.5% and GLP1R inv ag 10µM*.
`CCOC(=O)c1[nH]c(C)c(C(=O)N2CCc3c([nH]c4ccccc34)C2c2ccccn2)c1C` (stereo unspecified) gave PTHR1 agonist -25.0%, GLP1R ag 6.6%, HEK293 tox -19.3% and GLP1R inv ag 11.2µM*.
`CCN(c1ccccc1)c1ncnc2c1cnn2-c1ccc(C)cc1C` gave PTHR1 agonist -47.6%, HEK293 tox -18.7% and GLP1R inv ag inconclusive.
`Cc1cc(NC(=O)C(C)(C)C)cc(-c2nc3ncccc3o2)c1O` gave PTHR1 agonist -7.0%, HEK293 tox 5.3% and GLP1R inv ag 37.5%.
For O=C(Nc1ccc(Cl)c([N+](=O)[O-])c1)C(Sc1ccccc1)c1ccccc1 (stereo unspecified) the results were PTHR1 agonist -32.2%, GLP1R ag -1.0%, HEK293 tox inconclusive and GLP1R inv ag 8.91µM*.
`COc1ccc(NC(=O)COC(=O)c2c3c(nc4ccccc24)CCCC3)cc1` gave PTHR1 agonist -29.6%[57.5 µM], GLP1R ag -17.7%, HEK293 tox -13.7% and GLP1R inv ag inconclusive.
`COc1ccc(CCC(=O)NC2CC(=O)N(c3ccc(OC)cc3)C2)cc1` (stereo unspecified) gave PTHR1 agonist 11.8%, HEK293 tox -0.4% and GLP1R inv ag -3.9%.
Screening CC#CC[C@@H](C)[C@@H](O)/C=C/[C@H]1[C@H]2c3cccc(CCCC(=O)O)c3O[C@H]2C[C@@H]1O returned GLP1R ag 1.3%.
`Oc1ccc(/C=C/c2ccc3cccc(O)c3n2)cc1Br` gave PTHR1 agonist -0.6%, GLP1R ag 0.6%, HEK293 tox 201.9% and GLP1R inv ag 10µM*.
COc1cccc(CNC(=O)C(C)n2ccc3cc(S(=O)(=O)N4CCCC4)ccc32)c1 (stereo unspecified) was read as PTHR1 agonist -23.7%, GLP1R ag 9.0%, HEK293 tox -8.6% and GLP1R inv ag -21.6%.
CCOc1ccccc1CN1CCN(C2CCN(c3ccccc3F)CC2)CC1CCO (stereo unspecified) was read as PTHR1 agonist 29.5%, GLP1R ag 1.9%, HEK293 tox -3.8% and GLP1R inv ag 11.2µM*.
For CN(C)c1ccc(N=Nc2nc3ccccc3n2C)cc1 the results were PTHR1 agonist -39.3%, GLP1R ag -9.2%, HEK293 tox 5.01µM* and GLP1R inv ag inconclusive.
